Values without a mark were called inactive. For some of these results: Entries with a potency or affinity are not part of this list. The source made the active and inactive calls. Unless noted, how the calls were made is not given here.

A short description of assay [1]: antimalarial activity against Dd2 strain (AID 2302;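 active means growth inhibition above 50% at the single 2 µM test dose, taken to imply half-maximal potency below 2 µM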;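 further: 0% = DMSO untreated growth and 100% = chloroquine plus artemisinin killed control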). The note with it: P. falciparum Dd2 in RBCs, LDH growth readout, 72 h; at 2 µM; active compounds read high.
Assay [2] is described as follows: HepG2 cytotoxicity, primary screen, cytotoxicity control for P. falciparum antimalarial project, cell-based, ATP luminescence (AID 2303;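 active means inhibition above 50%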;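 further: 0% = DMSO wells and 100% = digitonin-killed cells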). Particulars: HepG2 viability, 24-48 h, at 10 µM, active compounds read high.
The target in assay [3] is L-lactate dehydrogenase (Plasmodium falciparum (isolate CDC / Honduras)) (UniProt Q27743). Put plainly: PfLDH activity inhibition – cell lysate, 3D7 strain, counter-screen for P. falciparum growth inhibition project (AID 2304).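 Further: 0% = vehicle and 100% = reference inhibitor.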 The note with it: P. falciparum 3D7 crude extract, LDH APAD/NBT absorbance; at 2 µM; active compounds read high.
Assay [4] is described as follows: inhibition of 3D7 malaria parasite growth – strain 3D7 (AID 2306).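 Further: 0% = DMSO wells and 100% = chloroquine plus artemisinin control wells.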 Particulars: P. falciparum 3D7 erythrocytic growth, LDH absorbance, 72 h; at 2 µM; active compounds read high.
Assay [5] addresses Calcium-dependent protein kinase 1 (Plasmodium falciparum (isolate 3D7)) (UniProt P62344). The assay is described as follows: PfCDPK1 kinase inhibitors, biochemical, TCAMS library (AID 1159585; cut-off not given, nearly all actives have IC50 up to about 0.98 µM;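 further: inhibitors leave more ATP so luminescence rises with inhibition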). The note with it: recombinant PfCDPK1, Kinase-Glo ATP depletion luminescence.
Assay [6] has as its target Plasmodium falciparum protein kinase 6 (PK6, PF3D7_1337100) (UniProt Q8IDW1). The assay is described as follows: PfPK6 kinase inhibitors, biochemical, TCAMS library (AID 1159586). Particulars: recombinant PfPK6, Kinase-Glo ATP depletion luminescence.
For assay [7], the target named is Protein kinase 7 (PK7), Plasmodium falciparum 3D7 (PF3D7_0213400) (UniProt Q7YTF7). The assay is described as follows: inhibition of Plasmodium PK7 catalytic activity – biochemical, TCAMS antimalarial set, Kinase-Glo luminescence (AID 1159587). Particulars: recombinant PfPK7, Kinase-Glo ATP depletion luminescence.
For assay [8], the target named is Calcium-dependent protein kinase 4 (Plasmodium falciparum (isolate 3D7)) (UniProt Q8IBS5). The assay is described as follows: PfCDPK4 kinase inhibitors, biochemical, TCAMS library (AID 1159588; cut-off not given, nearly all actives have IC50 up to about 0.91 µM). Particulars: recombinant PfCDPK4, Kinase-Glo ATP depletion luminescence.
Calcium-dependent protein kinase 4 (Plasmodium falciparum (isolate 3D7)), sequence (Q8IBS5 whole entry, looked up): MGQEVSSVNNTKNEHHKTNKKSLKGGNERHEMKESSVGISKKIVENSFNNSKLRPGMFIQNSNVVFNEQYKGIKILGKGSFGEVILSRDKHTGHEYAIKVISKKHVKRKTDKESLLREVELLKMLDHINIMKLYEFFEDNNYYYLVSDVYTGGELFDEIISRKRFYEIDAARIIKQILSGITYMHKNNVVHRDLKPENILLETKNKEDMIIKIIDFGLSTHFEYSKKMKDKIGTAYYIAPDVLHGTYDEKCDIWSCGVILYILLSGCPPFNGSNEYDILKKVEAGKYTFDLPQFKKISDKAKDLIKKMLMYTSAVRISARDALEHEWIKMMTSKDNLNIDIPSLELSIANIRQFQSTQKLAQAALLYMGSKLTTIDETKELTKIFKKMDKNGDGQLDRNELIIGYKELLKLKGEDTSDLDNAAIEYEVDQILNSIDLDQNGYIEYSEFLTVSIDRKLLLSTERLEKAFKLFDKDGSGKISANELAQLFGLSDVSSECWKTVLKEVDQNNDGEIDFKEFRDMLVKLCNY

Plasmodium falciparum protein kinase 6 (PK6, PF3D7_1337100), sequence (Q8IDW1 1-305): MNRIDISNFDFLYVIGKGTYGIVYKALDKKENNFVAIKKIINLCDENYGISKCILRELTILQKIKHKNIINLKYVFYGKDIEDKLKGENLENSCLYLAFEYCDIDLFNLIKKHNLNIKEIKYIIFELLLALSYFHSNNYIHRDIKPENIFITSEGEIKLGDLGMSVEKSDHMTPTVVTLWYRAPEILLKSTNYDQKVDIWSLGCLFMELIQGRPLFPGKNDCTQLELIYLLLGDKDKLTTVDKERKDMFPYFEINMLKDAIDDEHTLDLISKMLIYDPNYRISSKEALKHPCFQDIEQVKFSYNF
Protein kinase 7 (PK7), Plasmodium falciparum 3D7 (PF3D7_0213400), sequence (Q7YTF7 1-343): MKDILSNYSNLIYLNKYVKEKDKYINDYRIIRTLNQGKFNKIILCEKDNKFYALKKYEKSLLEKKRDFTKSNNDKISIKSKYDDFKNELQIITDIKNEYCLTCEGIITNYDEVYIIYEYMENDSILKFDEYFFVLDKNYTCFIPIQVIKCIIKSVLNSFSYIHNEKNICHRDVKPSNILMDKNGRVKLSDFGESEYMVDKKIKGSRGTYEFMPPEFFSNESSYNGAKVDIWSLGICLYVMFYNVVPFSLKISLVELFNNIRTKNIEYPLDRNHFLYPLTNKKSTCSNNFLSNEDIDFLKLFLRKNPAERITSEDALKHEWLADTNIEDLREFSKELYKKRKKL
L-lactate dehydrogenase (Plasmodium falciparum (isolate CDC / Honduras)), sequence (Q27743 whole entry, looked up): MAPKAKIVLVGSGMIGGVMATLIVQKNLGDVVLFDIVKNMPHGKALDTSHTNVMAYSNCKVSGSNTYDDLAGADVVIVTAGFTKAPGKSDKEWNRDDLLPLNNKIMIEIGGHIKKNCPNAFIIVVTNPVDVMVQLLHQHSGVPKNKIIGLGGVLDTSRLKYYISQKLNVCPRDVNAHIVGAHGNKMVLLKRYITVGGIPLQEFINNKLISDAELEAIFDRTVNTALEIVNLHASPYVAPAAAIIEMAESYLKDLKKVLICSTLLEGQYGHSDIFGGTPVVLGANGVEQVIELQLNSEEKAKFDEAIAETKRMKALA
Calcium-dependent protein kinase 1 (Plasmodium falciparum (isolate 3D7)), sequence (P62344 whole entry, looked up): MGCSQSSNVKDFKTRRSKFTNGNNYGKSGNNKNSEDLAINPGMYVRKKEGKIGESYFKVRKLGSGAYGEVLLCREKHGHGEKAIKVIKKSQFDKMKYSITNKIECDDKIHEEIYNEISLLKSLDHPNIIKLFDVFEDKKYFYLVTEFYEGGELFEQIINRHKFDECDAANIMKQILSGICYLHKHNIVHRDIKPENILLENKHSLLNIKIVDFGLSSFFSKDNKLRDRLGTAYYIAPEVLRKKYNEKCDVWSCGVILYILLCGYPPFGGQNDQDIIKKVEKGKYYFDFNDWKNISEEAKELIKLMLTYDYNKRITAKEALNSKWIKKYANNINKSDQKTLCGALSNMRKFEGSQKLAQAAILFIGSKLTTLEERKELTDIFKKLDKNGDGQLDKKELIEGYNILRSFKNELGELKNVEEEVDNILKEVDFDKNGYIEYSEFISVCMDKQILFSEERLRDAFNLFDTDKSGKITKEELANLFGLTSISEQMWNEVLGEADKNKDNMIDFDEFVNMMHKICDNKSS

As to `CC(C)CN(c1nc(C(=O)NNC(=O)[C@H](CC2CC2)NC(=O)c2cc3cc(OCCN(C)C)ccc3o2)cs1)C1CC1`, the growth inhibition in assay [1] is 97% (active); in assay [4] it was 87% (active). The values for the inhibition in assay [2] and in assay [3] were -5% and -4%, respectively. The outcome in assay [5], in assay [6], in assay [7] and in assay [8] was inactive.
For the compound `COc1ccc(NC(=O)[C@H](CC(C)C)Nc2cc(C)nc(NCC3CCCCC3)n2)cc1`, the growth inhibition in assay [1] is 92% (active); in assay [4] it was 101% (active). In addition, the inhibition in assay [2] was 7%; in assay [3], 2%. The result in assay [5], in assay [6], in assay [7] and in assay [8] was inactive.
With `O=S(=O)(NCCN1CCCC1)c1ccc(-c2cccc(CNCc3ccc(F)cc3)c2)cc1`, the figures for the growth inhibition in assay [1] and in assay [4] were 41% and 100% (active), respectively. For the same compound, the inhibition was 76% (active) in assay [2] and -2% in assay [3]. In addition, the result in assay [5], in assay [6], in assay [7] and in assay [8] was inactive.
Consider `O=C(/C=C/c1ccc([N+](=O)[O-])cc1)N1CCC(NS(=O)(=O)c2ccc(F)cc2)CC1`, for which the growth inhibition is -2% in assay [1] and 96% (active) in assay [4]. The inhibition was -7% in assay [2] and -10% in assay [3]. The outcome in assay [5], in assay [6], in assay [7] and in assay [8] was inactive.
Take `CCCCOc1ccccc1C(=O)NCc1csc(-c2ccccc2)n1`: the growth inhibition is 91% (active) in assay [1] and 93% (active) in assay [4]. Further, the inhibition in assay [2] is 17%; in assay [3], 0%. The outcome in assay [5], in assay [6], in assay [7] and in assay [8] was inactive.
Turning to `O=C(NC1CCCCC1)N(CCCn1ccnc1)Cc1csc(-c2ccc(CNCc3ccccc3)cc2)n1`, the values for the growth inhibition in assay [1] and in assay [4] were 48% and 97% (active), respectively. Moreover, the inhibition in assay [2] was 5%; in assay [3], 0%. Also, the outcome in assay [5], in assay [6], in assay [7] and in assay [8] was inactive.
Consider `O=C(O[C@H]1CN[C@H](C#Cc2cc3c(Nc4ccc(OCc5cccc(F)c5)c(Cl)c4)ncnc3s2)C1)N1CCCC1`, for which the growth inhibition in assay [1] was 67% (active); in assay [4] it was 99% (active). Further, the inhibition in assay [2] was 11%; in assay [3] it was -7%. Further, the outcome in assay [5], in assay [6], in assay [7] and in assay [8] was inactive.
On to `O=c1c2c([nH]c3cc(Cl)ccc13)CCCC2`, for which the growth inhibition was 73% (active) in assay [1] and 96% (active) in assay [4]. The values for the inhibition in assay [2] and in assay [3] were 33% and 2%, respectively. The outcome in assay [5], in assay [6], in assay [7] and in assay [8] was inactive.
As for `COC(=O)c1cccc(CNCc2cccc(-c3cccc(-c4nc5c(C)cccc5[nH]4)c3)c2)c1`, the growth inhibition in assay [1] was 47%; in assay [4] it was 101% (active). The inhibition in assay [2] was -1%; in assay [3] it was 3%. Also, the outcome in assay [5], in assay [6], in assay [7] and in assay [8] was inactive.
For `Cc1cccc2[nH]c(-c3ccc(-c4ccc(CNCc5ccc(S(C)(=O)=O)cc5)cc4)cc3)nc12`, the growth inhibition in assay [1] was 38%; in assay [4], 93% (active). Further, the inhibition is 19% in assay [2] and -1% in assay [3]. The result in assay [5], in assay [6], in assay [7] and in assay [8] was inactive.
Take `NCC1CCCN1Cc1ccc(-c2ccc(-c3nc4ccc(C(F)(F)F)cc4[nH]3)s2)cc1` (stereo not given): the growth inhibition is 97% (active) in assay [1] and 102% (active) in assay [4]. In addition, the inhibition in assay [2] was 31%; in assay [3], -3%. Moreover, the result in assay [5], in assay [6], in assay [7] and in assay [8] was inactive.
Regarding `CC1(C)[C@H]2CC[C@@H](CNc3nc(NCC(=O)Nc4ccc5ccccc5c4)nc(N4CCC(N5CCCC5)CC4)n3)[C@@H]1C2`, the growth inhibition in assay [1] is 20%; in assay [4] it was 93% (active). Besides, the inhibition in assay [2] was 6%; in assay [3], -5%. Besides, the result in assay [5], in assay [6], in assay [7] and in assay [8] was inactive.
`CN(Cc1ccccc1)C(=O)c1nn(CCCN2CCC(N3CCCC3)CC2)cc1-c1ccc(Cl)c(Cl)c1`: the growth inhibition is 66% (active) in assay [1] and 102% (active) in assay [4]. The inhibition was 43% in assay [2] and 0% in assay [3]. Also, the outcome in assay [5], in assay [6], in assay [7] and in assay [8] was inactive.
For `COc1cccc2c(Nc3ccccc3C)nc(Nc3ccccc3C)nc12`, the growth inhibition in assay [1] is 36%; in assay [4] it was 95% (active). The results for the inhibition in assay [2] and in assay [3] were 9% and 4%, respectively. Besides, the result in assay [5], in assay [6], in assay [7] and in assay [8] was inactive.
Turning to `COc1cc(Nc2nccc(NCC(O)c3ccc(C(F)(F)F)cc3)n2)cc(OC)c1OC` (stereo not given), the results for the growth inhibition in assay [1] and in assay [4] were 14% and 91% (active), respectively. The values for the inhibition in assay [2] and in assay [3] were 45% and -2%, respectively. In addition, the outcome in assay [5], in assay [6], in assay [7] and in assay [8] was inactive.
`CC(C)[C@H](NC(=O)c1c(CN2CCC(N3CCCCC3)CC2)c(-c2ccccc2)nc2cc(O)ccc12)c1ccccc1`: the growth inhibition in assay [1] is 73% (active); in assay [4], 100% (active). Further, the values for the inhibition in assay [2] and in assay [3] were 10% and 4%, respectively. The result in assay [5], in assay [6], in assay [7] and in assay [8] was inactive.
Take `NC1=NC(CCc2ccccc2)N(c2ccccc2)C(N)=N1` (stereo not given): the growth inhibition in assay [1] is 15%; in assay [4], 94% (active). Besides, the inhibition in assay [2] is 1%; in assay [3], -9%. Besides, the result in assay [5], in assay [6], in assay [7] and in assay [8] was inactive.
Turning to `CN1CCCN(Cc2cccc(-c3ccc(NC(=O)c4cccc(C#N)c4)cc3)c2)CC1`, the growth inhibition is 96% (active) in assay [1] and 102% (active) in assay [4]. The inhibition in assay [2] is 27%; in assay [3] it was -6%. Further, the outcome in assay [5], in assay [6], in assay [7] and in assay [8] was inactive.
In the case of `O=C(NCC1CCN(Cc2cccc(F)c2)C1)c1cc(-c2cccc(C(F)(F)F)c2)cs1` (stereo not given), the growth inhibition in assay [1] is 10%; in assay [4] it was 96% (active). Moreover, the inhibition was 31% in assay [2] and -2% in assay [3]. The outcome in assay [5], in assay [6], in assay [7] and in assay [8] was inactive.
For `CC(C)NCc1ccc(-c2ccc(NC(=O)c3cccc(Cl)c3)cc2)cc1`, the growth inhibition in assay [1] was 14%; in assay [4], 100% (active). The inhibition in assay [2] was 36%; in assay [3], -2%. For the same compound, the result in assay [5], in assay [6], in assay [7] and in assay [8] was inactive.

Source of the values: PubChem BioAssay.
